This assay has as its system V-C8 (BRCA2-deficient hamster cells). The assay is described as follows: normalised cell viability (fraction of plate median); higher = more viable cells (less toxic). The note with it: 5 µM. Summed up:
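Hamster V-C8 cells lacking BRCA2 and V-C8 cells with BRCA2 restored were seeded in 96-well plates. Library drugs (10 mM DMSO stocks) were added 24 h later at 5 μM in 100 μl medium, next to DMSO control wells, for 3 days (screen 1) or 6 days (screen 2). Cell viability was read by resazurin assay, median-plate normalised (modified robust per cent of sample), and triplicate wells were averaged.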

Counter-ions that a name gives are not always drawn. ± gives the standard deviation of the averaged measurements. Over roughly 1,300 compounds, “normalised cell viability” has its median near 1; the lowest 2% begin near 0.14. Shown is part of a subset that was picked to be rich in the lowest values.

On to `COc1cccc(N(C)C(=S)Oc2ccc3c(c2)CCCC3)n1` [Liranaftate], for which the normalised cell viability reads like this: (treatment time: 3 days) 0.805 ± 0.038; (treatment time: 6 days) 0.74 ± 0.046.

On to `O=C1c2cccc(O)c2C(=O)c2c(O)cccc21` [1,8-Dihydroxyanthraquinone], for which the normalised cell viability reads like this: (treatment time: 3 days) 0.838 ± 0.065; (treatment time: 6 days) 0.78 ± 0.021.

For the compound `CC(CCc1ccc(O)cc1)NCCc1ccc(O)c(O)c1` (stereo unspecified) [Dobutamine hydrochloride], the normalised cell viability runs as follows: (treatment time: 3 days) 1.01 ± 0.031; (treatment time: 6 days) 0.976 ± 0.027.

Consider `CC(=O)[C@@]12O[C@](C)(c3ccccc3)O[C@@H]1C[C@H]1[C@@H]3CCC4=CC(=O)CC[C@]4(C)[C@H]3CC[C@@]12C` [Algestone acetophenide], for which the normalised cell viability reads like this: (treatment time: 3 days) 0.915 ± 0.05; (treatment time: 6 days) 0.945 ± 0.094.

For the compound `CNCCC=C1c2ccccc2C=Cc2ccccc21` [Norcyclobenzaprine], the normalised cell viability is, setting by setting: (treatment time: 3 days) 0.959 ± 0.045; (treatment time: 6 days) 0.835 ± 0.035.

For `Cc1oncc1C(=O)Nc1ccc(C(F)(F)F)cc1` [Leflunomide], the normalised cell viability is, setting by setting: (treatment time: 3 days) 0.904 ± 0.065; (treatment time: 6 days) 0.959 ± 0.043.

Turning to `COC(=O)Nc1nc2ccc(SC(C)C)cc2[nH]1` [Methiazole], the normalised cell viability is 0.214 ± 0.0082 (treatment time: 3 days) and 0.221 ± 0.025 (treatment time: 6 days).

For the compound `NCCCC(O)(P(=O)(O)O)P(=O)(O)O` [Alendronate sodium], the normalised cell viability runs as follows: (treatment time: 3 days) 0.709 ± 0.1; (treatment time: 6 days) 0.515 ± 0.033.

Regarding `c1ccc2c(c1)CCCc1cc(NCCN3CCOCC3)nnc1-2`, the normalised cell viability reads like this: (treatment time: 3 days) 0.351 ± 0.016; (treatment time: 6 days) 0.496 ± 0.056.

`O=C1c2c(O)cccc2Cc2cccc(O)c21` [Anthralin]: the normalised cell viability reads like this: (treatment time: 3 days) 1.03 ± 0.019; (treatment time: 6 days) 1.003 ± 0.0083.

On to `CC(=O)O[C@H]1C[C@@H]2CC[C@@H]3[C@H](CC[C@@]4(C)[C@H]3C[C@H]([N+]3(C)CCCCC3)[C@@H]4OC(C)=O)[C@@]2(C)C[C@@H]1N1CCCCC1` [Vecuronium bromide], for which the normalised cell viability runs as follows: (treatment time: 3 days) 1.01 ± 0.047; (treatment time: 6 days) 1.04 ± 0.036.

On to `CC(=O)OCC(=O)[C@@]1(O)CC[C@H]2[C@@H]3CCC4=CC(=O)CC[C@]4(C)[C@@]3(F)[C@@H](O)C[C@@]21C` [Fludrocortisone acetate], for which the normalised cell viability is 0.957 ± 0.08 (treatment time: 3 days) and 1.11 ± 0.041 (treatment time: 6 days).

In turn, `N=C(N)c1ccc(OCCCCCOc2ccc(C(=N)N)cc2)cc1` [Pentamidine isethionate] registered a normalised cell viability (treatment time: 3 days) of 0.596 ± 0.07 and a normalised cell viability (treatment time: 6 days) of 0.597 ± 0.085.

With `CN1C2CCCC1CC(NC(=O)c1nn(C)c3ccccc13)C2` (stereo unspecified) [Granisetron], the normalised cell viability runs as follows: (treatment time: 3 days) 0.973 ± 0.092; (treatment time: 6 days) 1.03 ± 0.051.

For `CN1CCCCC1CCN1c2ccccc2Sc2ccc([S+](C)[O-])cc21` (stereo unspecified) [Mesoridazine besylate], the normalised cell viability (treatment time: 3 days) is 1.07 ± 0.07 and the normalised cell viability (treatment time: 6 days) came to 1.07 ± 0.017.

As for `CC1=Nc2ccc(Cl)cc2S(=O)(=O)N1` [Diazoxide], the normalised cell viability came to 0.95 ± 0.024 (treatment time: 3 days) and 1.01 ± 0.054 (treatment time: 6 days).

For the compound `C#C[C@]1(O)CC[C@H]2[C@@H]3CCc4cc(OC)ccc4[C@H]3CC[C@@]21C` [Ethynylestradiol 3-methyl ether], the normalised cell viability is, setting by setting: (treatment time: 3 days) 0.844 ± 0.02; (treatment time: 6 days) 0.886 ± 0.17.

With `CC(=O)OC[C@H]1O[C@@H]([S-])[C@H](OC(C)=O)[C@@H](OC(C)=O)[C@@H]1OC(C)=O.CCP(CC)CC.[Au+]` [Auranofin], the normalised cell viability stood at 0.117 ± 0.0046 (treatment time: 3 days) and 0.141 ± 0.0027 (treatment time: 6 days).

As for `CC/C(=C(\c1ccccc1)c1ccc(OCCN(C)C)cc1)c1ccccc1` [Tamoxifen citrate], the normalised cell viability (treatment time: 3 days) worked out at 0.837 ± 0.019 and the normalised cell viability (treatment time: 6 days) came to 0.767 ± 0.035.

Turning to `CC(C)(C)C(=O)OCOC(=O)[C@@H]1N2C(=O)[C@@H](/N=C/N3CCCCCC3)[C@H]2SC1(C)C` [Pivmecillinam hydrochloride], the normalised cell viability is, setting by setting: (treatment time: 3 days) 0.959 ± 0.056; (treatment time: 6 days) 1.01 ± 0.039.

In the case of `CCCNC(C)(C)COC(=O)c1ccccc1` [Meprylcaine hydrochloride], the normalised cell viability reads like this: (treatment time: 3 days) 1 ± 0.042; (treatment time: 6 days) 1.25 ± 0.47.

As for `Cc1cn([C@H]2C=C[C@@H](CO)O2)c(=O)[nH]c1=O` [Stavudine], the normalised cell viability was determined as 1.05 ± 0.077 (treatment time: 3 days) and 1.23 ± 0.35 (treatment time: 6 days).

As to `NC(=O)c1cnccn1` [Pyrazinamide], the normalised cell viability was determined as 1.12 ± 0.057 (treatment time: 3 days) and 1.05 ± 0.071 (treatment time: 6 days).

In the case of `OC[C@H]1O[C@@H](Oc2ccc(O)cc2)[C@H](O)[C@@H](O)[C@@H]1O` [Arbutin], the normalised cell viability came out at 1.05 ± 0.026 (treatment time: 3 days) and 1.03 ± 0.058 (treatment time: 6 days).

Turning to `CCCCC(CC)CNC(=N)NC(=N)NCCCCCCNC(=N)NC(=N)NCC(CC)CCCC` (stereo unspecified) [Alexidine dihydrochloride], the normalised cell viability by setting is: (treatment time: 3 days) 0.124 ± 0.0044; (treatment time: 6 days) 0.132 ± 0.0043.

For `Cc1ncc([N+](=O)[O-])n1CCO` [Metronidazole], the normalised cell viability stood at 0.914 ± 0.088 (treatment time: 3 days) and 1.04 ± 0.058 (treatment time: 6 days).

In the case of `CSc1ccc2c(c1)N(CCC1CCCCN1C)c1ccccc1S2` (stereo unspecified) [Thioridazine hydrochloride], the normalised cell viability amounted to 0.121 ± 0.0035 (treatment time: 3 days) and 0.0951 ± 0.0067 (treatment time: 6 days).

As to `CO[C@H]1/C=C/O[C@@]2(C)Oc3c(C)c(O)c4c(c3C2=O)C2=NC3(CCN(CC(C)C)CC3)NC2=C(NC(=O)/C(C)=C\C=C\[C@H](C)[C@H](O)[C@@H](C)[C@@H](O)[C@@H](C)[C@H](OC(C)=O)[C@@H]1C)C4=O` [Rifabutin], the normalised cell viability came out at 0.973 ± 0.096 (treatment time: 3 days) and 0.876 ± 0.032 (treatment time: 6 days).

Consider `COc1ccc(CN2CCN(C(c3ccc(F)cc3)c3ccc(F)cc3)CC2)c(OC)c1OC` [Lomerizine hydrochloride], for which the normalised cell viability runs as follows: (treatment time: 3 days) 0.881 ± 0.042; (treatment time: 6 days) 0.799 ± 0.035.

Regarding `CC1=C(C(=O)O)N2C(=O)[C@@H](NC(=O)[C@H](N)c3ccccc3)[C@H]2SC1` [Cephalexin monohydrate], the normalised cell viability came to 1.25 ± 0.026 (treatment time: 3 days) and 1.09 ± 0.1 (treatment time: 6 days).

In the case of `CCOc1ccc(Cc2nccc3cc(OCC)c(OCC)cc23)cc1OCC` [Ethaverine hydrochloride], the normalised cell viability reads like this: (treatment time: 3 days) 0.625 ± 0.013; (treatment time: 6 days) 0.534 ± 0.022.

Regarding `O=C1c2c(O)ccc(O)c2C(=O)c2c(NCCNCCO)ccc(NCCNCCO)c21` [Mitoxantrone dihydrochloride], the normalised cell viability was found to be 0.143 ± 0.0017 (treatment time: 3 days) and 0.116 ± 0.011 (treatment time: 6 days).

With `NC1CCN(c2nc3c(cc2F)c(=O)c(C(=O)O)cn3-c2ccc(F)cc2F)C1` (stereo unspecified) [Tosufloxacin hydrochloride], the normalised cell viability (treatment time: 3 days) amounted to 1.01 ± 0.048 and the normalised cell viability (treatment time: 6 days) was 1.08 ± 0.024.

The values above are taken from the supplement of paper PMC6609913.
